A selection: hits, their analogues and other compounds. The true share with any hit is near 6.9%.
SKKanGAS inh: inhibitors of SKKanGAS S. pyogenes growth in kanamycin (SK-promoter or general growth effect) | inhibition, % at 7.5 µM | BacTiter-Glo, 6 h | AID 1662 | 300,000 tested, 1.3% active;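 active means mean replicate score, as percent of positive control median, at least 50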;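 further: strain carries kanamycin resistance gene driven by streptokinase promoter and grows in 40 µg/ml kanamycin; loss of luminescence reflects streptokinase promoter inhibition or plain growth inhibition; 0% = median of DMSO wells and 100% = positive control at its reference dose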
CSC inhib: blocks cancer stem cells; cancer stem cell-like cells viability, luminescence; inhibition, % at 7.5 µM; 300,000 tested, 1.1% active; in the data active means inhibition above about 75%; tested in HMLE shEcad cells
Beta apoptosis: beta cell apoptosis inhibition | protection from apoptosis, % (concentration not given with the values) | INS-1E cytokine-induced death, ATP luminescence, 48 h; percent of positive-control rescue, neutral wells zero | 300,000 tested, 0.8% active;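 active means Every replicate reaches about 75%, or at least half do and their mean reaches it too, limit read from the data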;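 further: 0% = cytokine-treated negative control wells and 100% = positive control rescue; higher means more ATP so stronger rescue from cytokine killing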
NR3A LBD binder: modulates the human NR3A ligand-binding domain; Tm shift relative to glycine control, % at 25 µM; NR3A LBD differential scanning fluorimetry, Tm shift; 0% = protein alone, 100% = glycine-bound protein; AID 1259313; 340,000 tested, 2.5% active;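 active means melting temperature shift of at least 10% of the positive control shift, at one fixed dose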
Mdm2-MdmX inh: human Mdm2/MdmX binding inhibition. SaOS-2 split-luciferase Mdm2/MdmX complementation, luminescence. inhibition, % at 8 µM. 330,000 tested, 3% active;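 active means inhibition of at least 50% at 8 µM in the primary screen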
Target sequence (O15151 whole entry, looked up): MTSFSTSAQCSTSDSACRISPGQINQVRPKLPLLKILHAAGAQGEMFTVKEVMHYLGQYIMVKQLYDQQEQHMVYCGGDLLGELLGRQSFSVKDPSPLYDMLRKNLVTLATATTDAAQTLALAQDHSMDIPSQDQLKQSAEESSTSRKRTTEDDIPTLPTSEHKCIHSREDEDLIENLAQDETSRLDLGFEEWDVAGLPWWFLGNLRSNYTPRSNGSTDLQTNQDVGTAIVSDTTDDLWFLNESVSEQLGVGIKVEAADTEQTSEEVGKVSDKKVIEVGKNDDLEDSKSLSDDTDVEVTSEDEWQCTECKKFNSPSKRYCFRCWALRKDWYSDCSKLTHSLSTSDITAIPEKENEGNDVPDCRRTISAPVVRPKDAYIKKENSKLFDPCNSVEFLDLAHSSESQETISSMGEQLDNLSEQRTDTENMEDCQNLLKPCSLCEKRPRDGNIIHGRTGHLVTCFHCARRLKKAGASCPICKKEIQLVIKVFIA
Target sequence (Q00987 whole entry, looked up): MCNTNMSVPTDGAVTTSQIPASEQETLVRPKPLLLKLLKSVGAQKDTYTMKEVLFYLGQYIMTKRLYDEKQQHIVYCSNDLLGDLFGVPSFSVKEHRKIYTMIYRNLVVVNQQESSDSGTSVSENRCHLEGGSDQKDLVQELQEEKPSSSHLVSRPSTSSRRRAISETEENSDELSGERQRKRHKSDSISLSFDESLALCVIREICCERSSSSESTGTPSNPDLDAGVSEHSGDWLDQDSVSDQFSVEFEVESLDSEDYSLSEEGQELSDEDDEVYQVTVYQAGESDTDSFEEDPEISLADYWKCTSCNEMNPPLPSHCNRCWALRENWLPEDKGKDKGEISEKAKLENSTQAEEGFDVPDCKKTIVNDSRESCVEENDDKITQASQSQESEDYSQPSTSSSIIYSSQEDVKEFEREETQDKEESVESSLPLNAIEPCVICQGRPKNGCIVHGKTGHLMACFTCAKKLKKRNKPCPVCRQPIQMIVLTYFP
MPTP inh: permeability transition pore inhibition | isolated mouse mitochondria, Ca2+ swelling absorbance, 30 min | inhibition, % at 10 µM | 360,000 tested, 1.4% active | AID 602449;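 active means inhibition of 50% or more, scaled per plate between neutral and stimulator controls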;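 further: 0% = DMSO wells given calcium and 100% = 1 mM EGTA wells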
Mdm2-MdmX conf: human Mdm2/MdmX binding inhibition, confirmed; shares compounds with Mdm2-MdmX inh; luminescent assay; inhibition, % at 8 µM; 10,000 tested, 55% active; in the data active means inhibition above about 40%
FLuc counter: inhibits full-length luciferase, flagging false Mdm2/MdmX hits; shares compounds with Mdm2-MdmX inh; SaOS-2 full-length luciferase counterscreen, luminescence; inhibition, % at 8 µM; 6,200 tested, 77% active;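 active means mean inhibition at 8 µM reaching about 37%, which flags the compound as non-specific, limit read from the data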;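 further: p53-null SaOS-2 cells with luciferase driven by a doxycycline-inducible promoter; compound on cells about two nights before reading with doxycycline added after day one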
An asterisk follows results filed as active; ? = inconclusive; / = no result given.

SMILES	SKKanGAS inh	CSC inhib	Beta apoptosis	NR3A LBD binder	Mdm2-MdmX inh	MPTP inh	Mdm2-MdmX conf	FLuc counter
Cc1ccc(-n2nc3c(N4CCC(C(=O)NCc5ccccc5C)CC4)nnc(C)c3c2C)cc1	5	46	32	0	96*	-1	32	/
COC(=O)c1cc(C(=O)OC)n(Cc2ccc(F)cc2)c1C	-3	-3	-4	1	-21	0	/	/
COC(=O)c1c(C)cc(O)cc1O	0	-9	-6	1	9	-3	/	/
CCOc1ccc(N/C(N)=N/c2nc(CSc3nnc(C)s3)cc(=O)[nH]2)cc1	4	?	1	-3	67*	6	56*	81*
Cc1ccccc1C(=O)N1CCN(c2ccc(NC(=S)NC(=O)c3cccs3)cc2)CC1	25	49	9	-1	53*	4	40	75*
CCN(CC)Cc1c(C(=O)N/N=C/c2c(Cl)cccc2Cl)nnn1-c1nonc1N	-3	/	1	7	12	-1	/	/
O=C1CC(c2ccco2)CC2=C1C1c3ccccc3C(=O)N1c1ccccc1N2 (stereo not given)	11	28	-16	-7	68*	-1	27	/
CCOC(=O)Cn1c(-c2nonc2NC(=O)c2ccccc2F)nc2ccccc21	2	41	3	-7	91*	-1	93*	35
COc1cccc(CN2CCN(Cc3cccc(Oc4ccccc4)c3)CC2)c1OC	-4	31	-7	1	0	3	/	/
CC(C)c1ccc(OCC(=O)NC2CC(C)(C)NC(C)(C)C2)c(Br)c1	3	1	1	1	23	0	/	/
COc1cccc(N2[C@@H](CC(C)=O)c3ccc(/C=C/C(C)=O)cc3S2(=O)=O)c1	4	22	-11	3	32	0	/	/
O=C(/C=C/c1c(F)cccc1Cl)c1ccc(O)cc1	18	67*	4	5	100*	37	97*	32
O=[N+]([O-])c1ccc2nc(-[n+]3c(-c4ccccc4)cc(-c4ccccc4)cc3-c3ccccc3)[nH]c2c1	1	31	45	-5	81*	5	62*	57*
CCc1ccc(C(C)NC(=O)COC(=O)c2ccc(-n3cnnn3)cc2)cc1 (stereo not given)	/	4	-1	0	-3	0	/	/
Cc1ccc2[nH]c(=O)c(CN(Cc3ccco3)S(=O)(=O)c3c(C)ccc4nsnc34)cc2c1	5	-16	0	6	55*	2	6	/
Cc1cc(C)nc(N/N=C/c2cc(Br)ccc2O)n1	69*	41	88*	-5	75*	0	76*	26
Cn1ncc(-c2ccno2)c1C(=O)O	-3	-13	-3	-3	21	-1	/	/
Cc1nn(Cc2c(Cl)cccc2Cl)c(C)c1NC(=O)c1cc(C(C)C)on1	-4	31	8	-15	79*	-1	62*	54*
COc1ccc(C2CN=NC23CCc2ccccc2C3=O)cc1 (stereo not given)	-3	61	14	-1	66*	0	53*	89*
CCS(=O)(=O)c1nc2ccccc2n1Cc1ccccc1Cl	-2	-2	-11	2	69*	0	35	/
Cc1cccc(N2CCN(C(=O)NC(C)c3ccc(F)c(F)c3)CC2)c1C (stereo not given)	7	6	7	2	7	-1	/	/
Cc1nn(-c2ccc(C(=O)Nc3nnc(C4CC4)s3)cc2)c(C)c1Cl	11	-2	-2	7	26	-4	/	/
O=C(c1cccc(Cl)c1)c1nn(-c2ccccc2)c(=O)cc1C(F)(F)F	-8	57	107*	-17	77*	4	32	/
NC(C(=O)O)C1ON=C(Cl)C1O (stereo not given)	/	/	/	3	/	-3	/	/
CCN(CC)c1ccc(/C=N/N=C(N)N)c(O)c1	7	66	10	0	62*	2	52*	83*
SMILES	SKKanGAS inh	CSC inhib	Beta apoptosis	NR3A LBD binder	Mdm2-MdmX inh	MPTP inh	Mdm2-MdmX conf	FLuc counter
COc1ccc([N+](=O)[O-])c(S(=O)(=O)c2ccccc2)n1	4	45	94*	2	99*	3	98*	52*
CC(=O)NC(c1ccco1)c1cc(Cl)c2cccnc2c1O (stereo not given)	/	/	/	/	/	-5	/	/
Cc1onc(-c2ccccc2Cl)c1C(=O)N1CCN(c2ccccc2)CC1	0	4	-6	-2	6	0	/	/
O=C(O)c1c(NC(=O)N2CCOCC2)sc2c1CCCC2	-3	1	4	1	10	0	/	/
CCCC(NC(=O)c1ccc(Br)o1)c1nc2ccccc2[nH]1 (stereo not given)	/	4	-4	0	24	1	/	/
CN1CCN(C(=O)c2cccc(-c3cnc4cnc(-c5ccccc5Oc5ccccc5)cn34)c2)CC1	/	/	/	/	/	1	/	/
CCOC(=O)c1c(C)[nH]c(C(=O)N/N=C/c2cccc(OC)c2)c1C	-6	50	0	-1	53*	23	39	/
C=C(C)CN(CC)C(=O)CSc1nc(O)cc(=O)n1C1CCCC1	21	-15	-2	-1	14	1	/	/
C=CCn1c(O)c2ccc(C(=O)N=NC(=O)COc3ccc(OC)cc3)cc2c1O	-7	-18	-4	1	-1	-1	/	/
Cc1ccc(S(=O)(=O)/N=C2\C=C(Nc3ccc(O)cc3)C(=O)c3ccccc32)cc1	/	133*	120*	6	95*	10	89*	5
Cc1cc(NS(=O)(=O)c2ccc(NC(=O)c3ccc([N+](=O)[O-])c(Cl)c3)cc2)no1	0	0	-6	-17	25	0	/	/
O=C1Nc2ccccc2/C1=C/C(=O)c1cccs1	4	83*	-7	0	64*	0	23	/
CCOC(=O)C1CCCN(C(=O)c2ccc3nc(-c4cccc(OC)c4)oc3c2)C1 (stereo not given)	1	51	3	1	53*	2	79*	113*
COc1ccc(C)cc1NC(=O)c1ccc(NS(=O)(=O)c2cccc3cccnc23)cc1	1	/	-5	-2	30	2	/	/
Cn1c(=O)c(C(=O)NNC(=O)c2ccc(Br)cc2)c(O)c2ccccc21	92*	?	6	-2	54*	3	30	/
Oc1ccccc1-c1ccn[nH]1	/	/	4	-1	21	0	/	/
CCCCC1C(=O)N(c2ccccc2)N(c2ccccc2)C1=O	11	-1	-7	0	15	2	/	/

Screens: PubChem BioAssay, several laboratories
